# Measurements: PubChem BioAssay AID2061313 (National Center for Advancing Translational Sciences (NCATS), 2025)
# Records with an inconclusive call do not appear. The source made the active and inactive calls. Calls follow the shape of the dose curve; as a rule, active = well fitted curve in the direction sought with a large enough effect; inconclusive = small, poorly fitted or top-dose-only effect, or another doubt; inactive = no such curve, though single readings can be large or run the other way.
# Biological target: Aldehyde dehydrogenase 1A1 (Homo sapiens) (UniProt P00352)
# Assay: qHTS for Inhibitors of the Aldehyde Dehydrogenase Family (ALDH1A1) Validation screens
# Details: fluorescence; Potency: ALDH1A1 inhibition validation qHTS; series mostly up to 39.8 µM; activity change, negative = inhibition: at the top concentration
SMILES,Potency,"activity change, negative = inhibition"
CC(C)N(CCC(=O)c1ccc2ccccc2c1)Cc1ccccc1,70.8 nM (active),
CC(C)(C)c1ccc(S(=O)(=O)/C=C/C#N)cc1,89.1 nM (active),
O=c1c(-c2ccc(O)cc2)coc2cc(O[C@@H]3O[C@H](CO)[C@H](O)[C@H](O)[C@H]3O)ccc12,,-7.82% (inactive)
